Source: PubChem BioAssay AID602233 (National Center for Advancing Translational Sciences (NCATS), 2012)
About 170 (0.045%) of roughly 380,000 compounds were called active. A call without a number means that no potency is given here. Calls follow the shape of the dose curve; as a rule, active = well fitted inhibition curve with a large enough effect; inconclusive = small, poorly fitted or top-dose-only effect; inactive = no such curve, though single readings can be large or run the other way. The full list was thinned out, with actives kept by preference.
Also: nearly all actives have a fitted effect of over 60% in size.
Potency is read from the fitted curve at half-maximal effect.

The compounds below were run against Phosphoglycerate kinase, glycosomal (Trypanosoma brucei brucei) (UniProt P07378) (assay: qHTS Assay to Find Inhibitors of Phosphoglycerate Kinase). Details: PGK/GAPDH coupled, Kinase-Glo luminescence, 60 min; series mostly up to 57.5 µM.
Chain of Phosphoglycerate kinase, glycosomal (Trypanosoma brucei brucei) (P07378 whole entry, looked up): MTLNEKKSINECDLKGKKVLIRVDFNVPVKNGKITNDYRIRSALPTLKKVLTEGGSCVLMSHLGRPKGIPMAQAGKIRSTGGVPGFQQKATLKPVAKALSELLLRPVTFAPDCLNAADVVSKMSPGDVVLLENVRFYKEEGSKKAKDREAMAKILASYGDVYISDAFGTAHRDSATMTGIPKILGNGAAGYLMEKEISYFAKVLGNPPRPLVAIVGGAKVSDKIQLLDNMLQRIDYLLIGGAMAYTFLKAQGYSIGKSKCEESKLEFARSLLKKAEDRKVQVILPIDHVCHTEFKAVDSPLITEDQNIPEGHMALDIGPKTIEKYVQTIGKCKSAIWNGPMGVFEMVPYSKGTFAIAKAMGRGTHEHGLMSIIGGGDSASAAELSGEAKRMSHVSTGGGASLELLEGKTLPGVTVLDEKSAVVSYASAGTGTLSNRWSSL
Excerpt: Several species of the Trypanosomatidae family of parasitic protozoans cause a spectrum of diseases throughout the tropical and subtropical world. Sleeping sickness, caused by two subspecies of Trypanosoma brucei, is endemic to areas of sub-Saharan Africa, while Chagas disease, a manifestation of Trypanosoma cruzi infection, is prevalent throughout Central and South America. In addition, many species of Leishmania are responsible for a range of cutaneous and visceral diseases, causing ulcers, destructive lesions and kalaazar, a lethal infection of the viscera. Collectively, these organisms infect 30 million people worldwide (~500 million live in endemic areas), and account for ~130,000 deaths annually. Given their debilitating and prevalent nature, trypanosomatid parasites impose a heavy medical, economic and social burden on entire populations, primarily in the developing world. The problem is further exacerbated by the fact that existing treatments have progressed little in the past 50 years, and current drugs show high toxicity and poor efficacy. […] Blood-stream stages of T. brucei are entirely dependent on glycolysis as a source of ATP, and the tricarboxylic acid cycle and oxidative phosphorylation are both repressed. Glycolysis in axenically cultured T. cruzi, representing the intracellular pathogenic stage, is also essential for these parasites. […] Previous studies have shown that the glycolytic enzyme, phosphoglycerate kinase (PGK), is a viable target for drugs to kill these parasites. […] NIH Molecular Libraries Probe Production Network [MLPCN] NIH Chemical Genomics Center [NCGC] MLPCN Grant: R03 MH093212 PI Name: Malcolm Walkinshaw, University of Edinburgh
3ul of substrate/PGK buffer (columns 1,2,5-48) are dispensed into Greiner white solid bottom 1536-well assay plates; columns 3-4 receive only TEA buffer as 0x PGK controls. Compounds are then transferred via Kalypsys pin tool equipped with 1536-pin array (10nl slotted pins, V&P Scientific, San Diego, CA). Following addition of compound, 1ul of GAPDH (100nM final concentration, all columns) is added to initiate the reaction (this upstream coupling enzyme is necessary for in-well production of PGK substrate, 1,3-bisphosphoglycerate (1,3-BPG), which is unstable and not commercially available). The plates are then incubated at room temperature for 60 minutes. Kinase-Glo Plus reagent is added (2ul) and plates incubated for 10 minutes, before being transferred to a ViewLux high-throughput CCD imager (PerkinElmer) wherein single end-point measurements of luminescence are acquired using a clear filter. All reagents are diluted in an assay buffer consisting of 100mM TEA (pH 7.6), 5mM MgCl2 and 0.01% Tween-20.
With `N[C@@H](Cc1c[nH]c2ccccc12)c1nnc(SCc2c(F)cccc2Cl)o1` the Potency was “inactive”.
In the case of `COc1ccc(N2C(=O)/C(=C/c3ccco3)C(=O)NC2=S)cc1`, the Potency is reported as 12.6 µM (active).
With `O=C1NC(=O)N(Cc2ccco2)C(=O)/C1=C\c1ccc(-c2ccc(F)cc2)o1` the Potency was “inactive”.
With `c1ccc(C2NCc3ccccc3-n3cccc32)cc1` (stereo not given) the Potency was “inactive”.
With `COc1cccc(N2C(=O)NC(=O)/C(=C\c3ccc([N+](=O)[O-])s3)C2=O)c1` the Potency was “inactive”.
